Assay results: PubChem BioAssay (Tox21)
Records with an inconclusive call do not appear. The source made the active and inactive calls. Unless noted, the call rests on the fitted dose curve; in most records, active means well fitted curve in the direction sought with a large enough effect in the repeat runs; inconclusive means weak or mixed curves; inactive means no such curve, though single readings can be large; an effect the other way counts as inactive or inconclusive.

Key:
[1] = qHTS assay to identify small molecule antagonists of the sonic hedgehog signaling (Shh) pathway (AID 1259369; calls by dose curve; further: nearly all actives have a fitted effect of over 45% in size; further: potency means the concentration at half of the fitted maximal effect)
Procedure, shortened: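 NIH/3T3-derived Gli1-Luc reporter cells plated 4 h, dosed with compound, then stimulated with conditioned medium for 24 h at 37 C. Firefly luciferase luminescence read after 30 min with detection reagent at room temperature.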

[2] = target: Estrogen receptor beta (Homo sapiens) (UniProt Q92731); experiment: qHTS assay to identify small molecule agonists of the estrogen receptor beta (ER-beta) signaling pathway (AID 1259377; active means well fitted activation curve with a large enough effect in the signal ratio in the repeat runs, not every such curve was filed as active; the % refers to the signal ratio)
Chain of Estrogen receptor beta (Homo sapiens) (Q92731 whole entry, looked up): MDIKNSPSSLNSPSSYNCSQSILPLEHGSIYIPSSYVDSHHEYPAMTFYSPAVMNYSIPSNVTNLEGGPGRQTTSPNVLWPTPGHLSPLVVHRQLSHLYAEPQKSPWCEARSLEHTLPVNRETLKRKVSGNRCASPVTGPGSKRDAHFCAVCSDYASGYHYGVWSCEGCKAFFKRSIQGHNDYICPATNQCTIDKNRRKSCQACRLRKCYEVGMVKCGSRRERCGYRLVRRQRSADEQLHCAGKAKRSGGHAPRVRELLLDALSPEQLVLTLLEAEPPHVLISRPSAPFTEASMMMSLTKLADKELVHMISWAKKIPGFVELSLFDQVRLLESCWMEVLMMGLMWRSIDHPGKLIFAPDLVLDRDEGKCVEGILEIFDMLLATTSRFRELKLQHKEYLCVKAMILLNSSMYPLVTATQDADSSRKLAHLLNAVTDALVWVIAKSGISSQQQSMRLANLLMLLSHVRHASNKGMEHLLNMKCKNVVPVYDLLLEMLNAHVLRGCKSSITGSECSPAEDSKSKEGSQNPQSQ
Procedure, shortened: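 Screening used GripTite ER-beta-UAS-bla cells held in 2% charcoal-stripped FBS medium. After overnight (16 hr) compound incubation at 37C, beta-lactamase activity was detected with a FRET substrate by fluorescence.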

[3] = qHTS assay to identify small molecule agonists of the androgen receptor (AR) signaling pathway in the presence of an antagonist - cell viability counter screen (AID 1259379); further: nearly all actives have a fitted effect of over 25% in size; further: potency means the concentration at half of the fitted maximal effect
Procedure, shortened: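 MDA-kb2 cells (MMTV-luciferase, AR/GR), 3,000/well, 5 h attachment, then 3.0 µM nilutamide (final) and compounds at 15 concentrations. Viability by CellTiter-Fluor fluorescence after 16 h at 37 °C, 0% CO2, in the reporter wells.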

[4] = qHTS assay to identify small molecule agonists of the estrogen receptor beta (ER-beta) signaling pathway - cell viability counter screen (AID 1259380); further: nearly all actives have a fitted effect of over 30% in size; further: potency means the concentration at half of the fitted maximal effect
Procedure, shortened: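 ER-beta-UAS-bla HEK293T cells in medium with 2% charcoal-stripped FBS, pre-incubated 6 hr, then treated 16 hr at 37C. Cytotoxicity read in the same wells by CellTiter-Glo luminescence after 30 min at room temperature.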

[5] = qHTS assay to identify small molecule antagonists of the estrogen receptor beta (ER-beta) signaling pathway - cell viability counter screen (AID 1259382); further: nearly all actives have a fitted effect of over 55% in size; further: potency means the concentration at half of the fitted maximal effect
Procedure, shortened: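 ER-beta-UAS-bla HEK293T cells in 2% charcoal-stripped FBS medium, treated with compound plus 1 nM 17-beta-estradiol for 16 h at 37C. Viability read by CellTiter-Glo luminescence after 30 min at room temperature in the same wells.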

[6] = qHTS assay to identify small molecule agonists or antagonists of the thyroid stimulating hormone receptor (TSHR) signaling pathway - wild type cell line counter screen (AID 1259384; calls by dose curve)
Procedure, shortened: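 Wild-type Hek293 cells, 800/well, 18 h at 37C, then compound with Ro20-1724 for 30 min RT. cAMP by HTRF (cAMP-d2/anti-cAMP cryptate), 1 h RT, fluorescence read. 15 concentrations, triplicates.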

[7] = target: Thyrotropin receptor (Homo sapiens) (UniProt P16473); experiment: qHTS assay to identify small molecule antagonists of the thyroid stimulating hormone receptor (TSHR) signaling pathway (AID 1259385; calls by dose curve; further: nearly all actives have a fitted effect of over 20% in size)
Chain of Thyrotropin receptor (Homo sapiens) (P16473 whole entry, looked up): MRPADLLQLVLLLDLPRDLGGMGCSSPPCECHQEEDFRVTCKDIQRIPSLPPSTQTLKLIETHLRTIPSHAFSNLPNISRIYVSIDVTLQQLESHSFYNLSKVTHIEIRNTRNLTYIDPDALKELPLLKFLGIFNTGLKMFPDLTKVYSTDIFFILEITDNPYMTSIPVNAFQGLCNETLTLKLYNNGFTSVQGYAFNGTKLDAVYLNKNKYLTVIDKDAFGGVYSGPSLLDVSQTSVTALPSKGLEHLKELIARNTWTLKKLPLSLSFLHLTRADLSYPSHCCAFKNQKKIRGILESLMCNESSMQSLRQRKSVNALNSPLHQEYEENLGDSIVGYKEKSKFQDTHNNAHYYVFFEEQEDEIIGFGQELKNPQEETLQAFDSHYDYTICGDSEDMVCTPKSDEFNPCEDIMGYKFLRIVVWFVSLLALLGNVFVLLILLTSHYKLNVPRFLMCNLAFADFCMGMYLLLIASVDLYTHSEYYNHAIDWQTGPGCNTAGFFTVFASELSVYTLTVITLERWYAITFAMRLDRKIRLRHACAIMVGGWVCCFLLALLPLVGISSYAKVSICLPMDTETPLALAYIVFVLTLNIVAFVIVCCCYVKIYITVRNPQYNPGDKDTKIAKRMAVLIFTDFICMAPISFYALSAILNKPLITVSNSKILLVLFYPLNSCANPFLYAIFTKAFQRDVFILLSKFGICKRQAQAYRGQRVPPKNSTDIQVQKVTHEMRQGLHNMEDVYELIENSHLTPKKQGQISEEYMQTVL
Procedure, shortened: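 TSHR-HEK293 cells (800/well) plated 18 h, then compounds with Ro20-1724 and TSH at 1.5 ng/mL final, 30 min at room temperature. cAMP quantified by HTRF (cAMP-d2/anti-cAMP-cryptate, 1 h); 15 concentrations in triplicate.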

[8] = qHTS assay to identify small molecule agonists of the estrogen receptor alpha (ER-alpha) signaling pathway in the presence of an antagonist - cell viability counter screen (AID 1259386);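 further: cells exposed to compounds for 22 h at 37 °C before the viability read; nearly all actives have a fitted effect of over 30% in size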; further: potency means the concentration at half of the fitted maximal effect
Procedure, shortened: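 Cell viability in VM7Luc4E2 cells (endogenous full-length ER-alpha) measured by CellTiter-Fluor fluorescence in the same wells as the luciferase screen. Cells pre-cultured 5 days in charcoal-stripped serum, then treated 22 h with compounds at 15 concentrations plus 10.0nM ICI-182,780.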

[9] = target: Progesterone receptor (Homo sapiens) (UniProt P06401); experiment: qHTS assay to identify small molecule agonists of the progesterone receptor (PR) signaling pathway (AID 1346784; calls by dose curve; further: nearly all actives have a fitted effect of over 30% in size)
Chain of Progesterone receptor (Homo sapiens) (P06401 whole entry, looked up): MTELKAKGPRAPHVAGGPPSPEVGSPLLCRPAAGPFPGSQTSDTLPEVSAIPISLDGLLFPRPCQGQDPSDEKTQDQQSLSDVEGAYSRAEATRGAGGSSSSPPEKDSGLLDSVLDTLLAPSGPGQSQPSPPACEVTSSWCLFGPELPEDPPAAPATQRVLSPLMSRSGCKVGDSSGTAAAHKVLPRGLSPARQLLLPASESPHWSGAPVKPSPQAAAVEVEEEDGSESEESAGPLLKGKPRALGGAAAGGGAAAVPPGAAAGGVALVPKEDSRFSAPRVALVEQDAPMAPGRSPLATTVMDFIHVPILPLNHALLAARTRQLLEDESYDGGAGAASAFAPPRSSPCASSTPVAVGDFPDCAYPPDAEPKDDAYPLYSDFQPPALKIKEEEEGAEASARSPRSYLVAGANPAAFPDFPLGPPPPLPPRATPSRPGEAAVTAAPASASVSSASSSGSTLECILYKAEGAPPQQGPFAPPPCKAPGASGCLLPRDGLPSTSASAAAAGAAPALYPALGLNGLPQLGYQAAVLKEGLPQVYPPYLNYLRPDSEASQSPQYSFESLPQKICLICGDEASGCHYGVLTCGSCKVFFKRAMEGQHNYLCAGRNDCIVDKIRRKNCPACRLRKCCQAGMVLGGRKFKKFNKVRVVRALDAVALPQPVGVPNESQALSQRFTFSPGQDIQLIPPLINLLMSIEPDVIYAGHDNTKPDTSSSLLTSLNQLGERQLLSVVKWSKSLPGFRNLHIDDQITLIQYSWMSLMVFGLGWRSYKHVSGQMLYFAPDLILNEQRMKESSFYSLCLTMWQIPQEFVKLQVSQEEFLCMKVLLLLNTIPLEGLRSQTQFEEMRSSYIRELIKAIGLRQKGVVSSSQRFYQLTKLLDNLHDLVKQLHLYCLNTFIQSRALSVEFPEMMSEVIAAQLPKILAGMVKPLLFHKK
Procedure, shortened: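 Seed PR-UAS-bla HEK 293T cells (2% charcoal-stripped FBS), incubate 6 hr at 37C; add compounds in DMSO, 16 hr at 37C; add LiveBLAzer B/G substrate, 2 hr RT; read fluorescence intensity.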

[10] = target: Progesterone receptor (Homo sapiens) (UniProt P06401); experiment: qHTS assay to identify small molecule antagonists of the progesterone receptor (PR) signaling pathway (AID 1346795; active means well fitted inhibition curve with a large enough effect in the signal ratio in the repeat runs, not every such curve was filed as active; the % refers to the signal ratio; further: potency means the concentration at half of the fitted maximal effect)
Procedure, shortened: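 Screening used a GripTite HEK293T line with PR-responsive UAS-beta-lactamase. Cells were challenged with compound in the presence of 1 nM R5020 final for 16 hr at 37C; B/G FRET substrate, 2 hr room temperature, fluorescence.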

[11] = qHTS assay to identify small molecule antagonists of the progesterone receptor (PR) signaling pathway - cell viability counter screen (AID 1346798); further: series mostly up to about 92 µM; nearly all actives have a fitted effect of over 50% in size
Procedure, shortened: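 Measures cytotoxicity in parallel with the PR antagonist reporter read: HEK293T PR-UAS-bla cells get compound and R5020 for 16 hr, and remaining viable cells are quantified by CellTiter-Glo luminescence.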

[12] = qHTS assay to identify small molecule agonists of the progesterone receptor (PR) signaling pathway - cell viability counter screen (AID 1346799; calls by dose curve; further: nearly all actives have a fitted effect of over 45% in size)
Procedure, shortened: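 Using the same plates as the PR reporter screen, HEK293T PR-UAS-bla cells received compounds for 16 hr at 37C and were then lysed with CellTiter-Glo; luminescence was read 30 min later at room temperature.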

[13] = qHTS assay to identify small molecule antagonists of the TGF-beta/Smad signaling pathway - cell viability counter screen (AID 1346824); further: nearly all actives have a fitted effect of over 50% in size; further: potency means the concentration at half of the fitted maximal effect
Procedure, shortened: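 SBE-bla HEK 293T cells, incubated overnight, then compound plus 0.25 ng/mL TGF-beta1 (stock added) for 5 hr at 37 C. Viability was read in the same wells by CellTiter-Glo luminescence after 30 min at room temperature.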

[14] = qHTS assay to identify small molecule agonists of the TGF-beta/Smad signaling pathway - cell viability counter screen (AID 1346829); further: nearly all actives have a fitted effect of over 45% in size; further: potency means the concentration at half of the fitted maximal effect
Procedure, shortened: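 Compound-treated SBE-bla HEK 293T cells (5 hr, 37 C) were assessed for viability with CellTiter-Glo in parallel with the reporter read.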

[15] = qHTS assay to identify small molecule agonists of the TGF-beta/Smad signaling pathway (AID 1346859; active means well fitted activation curve with a large enough effect in the signal ratio in the repeat runs, not every such curve was filed as active; the % refers to the signal ratio; further: series mostly up to about 77 µM)
Procedure, shortened: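 Beta-lactamase reporter activity downstream of Smad binding elements was measured in stably transfected HEK 293T cells; compounds were incubated for 5 hr, substrate for 2 hr at room temperature.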

[16] = target: Thyrotropin-releasing hormone receptor (Homo sapiens) (UniProt P34981); experiment: qHTS assay to identify small molecule antagonists of the thyrotropin-releasing hormone receptor (TRHR) signaling pathway (AID 1346877; active means well fitted inhibition curve with a large enough effect in the repeat runs, not every such curve was filed as active; further: series mostly up to about 51 µM)
Chain of Thyrotropin-releasing hormone receptor (Homo sapiens) (P34981 whole entry, looked up): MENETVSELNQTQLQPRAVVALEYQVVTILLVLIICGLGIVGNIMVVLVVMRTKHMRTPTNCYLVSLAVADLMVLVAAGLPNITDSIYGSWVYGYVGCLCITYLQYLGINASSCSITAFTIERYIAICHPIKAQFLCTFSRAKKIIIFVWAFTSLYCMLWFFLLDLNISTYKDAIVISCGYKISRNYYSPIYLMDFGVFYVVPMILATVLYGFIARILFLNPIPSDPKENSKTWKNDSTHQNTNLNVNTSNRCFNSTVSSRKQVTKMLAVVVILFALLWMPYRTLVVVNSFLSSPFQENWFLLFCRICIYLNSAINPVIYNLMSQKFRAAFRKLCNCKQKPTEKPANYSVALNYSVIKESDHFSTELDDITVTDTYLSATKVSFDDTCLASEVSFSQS
Procedure, shortened: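 TRHR-expressing HEK293 cells loaded with calcium dye for 2 h at 37 C; compounds pre-incubated 5 min at room temperature before TRH challenge at 1 nM final. Intracellular calcium fluorescence read kinetically for 3 min; 15 concentrations in triplicate.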

[17] = target: Thyrotropin-releasing hormone receptor (Homo sapiens) (UniProt P34981); experiment: qHTS assay to identify small molecule agonists of the thyrotropin-releasing hormone receptor (TRHR) signaling pathway (AID 1346891; calls by dose curve; further: series mostly up to about 58 µM)
Procedure, shortened: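 Overnight-plated (18 h, 37 °C, 5% CO2) TRHR-Hek293 cells; 2 h calcium dye at 37 °C; compound in DMSO; 3-min kinetic fluorescence read.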

[18] = target: Estrogen receptor beta (Homo sapiens) (UniProt Q92731); experiment: qHTS assay to identify small molecule antagonists of the estrogen receptor beta (ER-beta) signaling pathway (AID 1259378; active means well fitted inhibition curve with a large enough effect in the signal ratio in the repeat runs, not every such curve was filed as active; the % refers to the signal ratio)
Procedure, shortened: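 ER-beta-UAS-bla HEK293T cells in 2% charcoal-stripped FBS medium treated with compound plus 1nM final 17-beta-estradiol for 16 hr at 37C. Beta-lactamase reporter read by FRET substrate fluorescence after 2 hours at room temperature.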

[19] = target: Androgen receptor (Homo sapiens) (UniProt P10275); experiment: qHTS assay to identify small molecule agonists of the androgen receptor (AR) signaling pathway in the presence of an antagonist (AID 1259381; calls by dose curve; further: nearly all actives have a fitted effect of over 15% in size)
Chain of Androgen receptor (Homo sapiens) (P10275 whole entry, looked up): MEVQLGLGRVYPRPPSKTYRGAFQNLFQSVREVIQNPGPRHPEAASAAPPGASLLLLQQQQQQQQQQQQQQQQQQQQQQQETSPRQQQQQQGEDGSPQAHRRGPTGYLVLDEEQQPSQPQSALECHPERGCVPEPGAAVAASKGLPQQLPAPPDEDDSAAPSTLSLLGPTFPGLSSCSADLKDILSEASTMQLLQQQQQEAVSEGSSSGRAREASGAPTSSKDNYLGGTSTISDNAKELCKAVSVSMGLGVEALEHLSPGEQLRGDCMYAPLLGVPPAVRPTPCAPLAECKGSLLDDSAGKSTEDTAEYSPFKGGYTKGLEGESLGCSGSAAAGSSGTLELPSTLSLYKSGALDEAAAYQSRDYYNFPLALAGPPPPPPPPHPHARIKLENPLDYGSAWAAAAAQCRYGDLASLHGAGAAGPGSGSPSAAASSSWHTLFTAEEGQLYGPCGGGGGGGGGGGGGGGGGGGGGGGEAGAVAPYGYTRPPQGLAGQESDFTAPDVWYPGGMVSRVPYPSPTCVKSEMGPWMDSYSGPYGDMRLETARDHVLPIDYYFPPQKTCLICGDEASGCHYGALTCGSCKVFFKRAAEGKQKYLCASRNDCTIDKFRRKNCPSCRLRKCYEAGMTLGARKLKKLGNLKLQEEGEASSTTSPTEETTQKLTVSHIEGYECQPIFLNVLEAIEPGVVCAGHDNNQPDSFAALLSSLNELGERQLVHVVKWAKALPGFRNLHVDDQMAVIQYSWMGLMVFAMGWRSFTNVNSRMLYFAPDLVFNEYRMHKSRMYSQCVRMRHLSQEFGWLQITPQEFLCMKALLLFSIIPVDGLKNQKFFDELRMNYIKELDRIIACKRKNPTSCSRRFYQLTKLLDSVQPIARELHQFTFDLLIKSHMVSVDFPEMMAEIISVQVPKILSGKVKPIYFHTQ
Procedure, shortened: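 MDA-kb2 cells carrying MMTV-luciferase (AR/GR responsive), 3,000 cells/well, co-treated with 3.0 uM nilutamide final. Compounds at 15 concentrations, 16 hr at 37C without CO2. Luciferase luminescence read after 30 min with ONE-Glo.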

[20] = target: Estrogen receptor (Homo sapiens) (UniProt P03372); experiment: qHTS assay to identify small molecule agonists of the estrogen receptor alpha (ER-alpha) signaling pathway in the presence of an antagonist (AID 1259383; calls by dose curve; further: top concentration of the series differs between compounds; nearly all actives have a fitted effect of over 15% in size)
Chain of Estrogen receptor (Homo sapiens) (P03372 whole entry, looked up): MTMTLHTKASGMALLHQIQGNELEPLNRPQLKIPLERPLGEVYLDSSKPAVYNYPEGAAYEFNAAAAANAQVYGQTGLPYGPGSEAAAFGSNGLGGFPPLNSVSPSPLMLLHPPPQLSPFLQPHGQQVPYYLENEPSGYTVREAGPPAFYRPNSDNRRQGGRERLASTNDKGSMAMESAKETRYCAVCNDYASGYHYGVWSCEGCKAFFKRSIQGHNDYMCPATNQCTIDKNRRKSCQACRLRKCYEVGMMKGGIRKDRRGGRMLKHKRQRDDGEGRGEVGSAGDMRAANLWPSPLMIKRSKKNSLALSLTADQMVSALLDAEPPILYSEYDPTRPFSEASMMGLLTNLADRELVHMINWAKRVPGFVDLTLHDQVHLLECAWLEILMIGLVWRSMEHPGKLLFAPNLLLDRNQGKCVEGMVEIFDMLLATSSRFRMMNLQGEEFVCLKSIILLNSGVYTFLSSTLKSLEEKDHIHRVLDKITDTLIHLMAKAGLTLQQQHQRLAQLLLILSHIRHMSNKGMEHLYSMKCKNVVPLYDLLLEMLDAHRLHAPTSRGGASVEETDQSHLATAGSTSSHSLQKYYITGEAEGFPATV
Procedure, shortened: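 VM7Luc4E2 cells express endogenous full-length ER-alpha with an ERE-luciferase reporter and were hormone-deprived for 5 days. Compounds at 15 concentrations were added with 10.0nM ICI-182,780 for 22hr at 37C. Luminescence was read with ONE-Glo.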

Measured: Potency

CN(C)C(=O)COC(=O)Cc1ccc(OC(=O)c2ccc(N=C(N)N)cc2)cc1
not listed: [18] | [19] | [20]
inactive: all other assays above

FC(F)(F)c1cccc(Cl)c1
not listed: [2] | [9] | [10] | [11] | [14] | [16] | [17]
inactive: all other assays above

CC(C)(C)c1csc(-c2cc3cc(OCc4ccccc4CC(=O)O)ccc3o2)n1
active: [4] 4.86 µM | [5] 27.3 µM | [10] 43.3 µM
inactive: [1] | [2] | [20] | [6] | [8] | [13] | [14] | [16] | [17]

COC(C)=O
not listed: [2] | [6] | [7] | [9] | [12] | [16] | [17] | [19]
inactive: all other assays above

Cc1ccc(O)c(O)c1
active: [1] 5.29 µM | [10] 42 µM
inactive: [2] | [3] | [4] | [5] | [20] | [13] | [14] | [15] | [16] | [17]

O=C(O)c1cc(O)c2ccccc2c1O
active: [1] 1.72 µM | [3] 54.5 µM | [4] 30.6 µM | [8] 27.3 µM | [13] 4.9 µM | [14] 3.09 µM
inactive: [2] | [20] | [6] | [9] | [11] | [12] | [16] | [17]

CCCC1CCC(=O)CC1
not listed: [2] | [6] | [7] | [19]
inactive: all other assays above

CCn1c2ccccc2c2cc([N+](=O)[O-])ccc21
not listed: [2] | [6] | [7] | [10] | [11] | [15] | [19]
inactive: all other assays above
